{"source": "PubChem BioAssay AID504329", "about": "(Southern Research Specialized Biocontainment Screening …, 2011)", "note": "Screen size: about 340,000 compounds; about 1,000 (0.29%) were called active. The list is a sample of the results. Measured potencies and affinities stand elsewhere. Values without a mark were called inactive. Cut-off read from the data, not from the text of the source: inconclusive = inhibition above about 27% without an active follow-up result; inactive = below that.", "data": [{"assay": "H1N1 influenza NS1A inhibitors, functional cell based assay (AID 504329)", "settings": "percent inhibition, at 12.5 µM, stronger effect = higher value", "units": {"inhibition": "%"}, "values": [{"smiles": "Cc1cc(C)cc(OCC(=O)Nc2nonc2NC(=O)COc2cc(C)cc(C)c2)c1", "inhibition": -4.28}, {"smiles": "Nn1c(SC/C=C/c2ccccc2)nnc1-c1cccnc1", "inhibition": -6.35}, {"smiles": "Nn1c(SC/C=C/c2ccccc2)nnc1-c1ccncc1", "inhibition": -1.07}, {"smiles": "CN(c1ncc(C(F)(F)F)cc1Cl)N1C(=O)c2cccc(N)c2C1=O", "inhibition": -4.28}, {"smiles": "COc1ccccc1N1CCN(C(=O)c2sc3ncn(CC(=O)N4CCC(C)CC4)c(=O)c3c2C)CC1", "inhibition": 6.39}, {"smiles": "CN(Cc1nc(CC2CC2)no1)CC12CC3CC(CC(C3)C1)C2", "inhibition": -6.9}, {"smiles": "O=C(c1ccc(O)cc1)c1ccc(C(=O)c2ccc(O)cc2)cc1", "inhibition": -19.1}, {"smiles": "O=C(c1ccc(O)cc1)c1ccc(Cl)cc1", "inhibition": -10.1}, {"smiles": "CCOCCCNC(=O)C1c2ccccc2C(=O)N2CCc3ccccc3C12", "note": "(stereo not drawn)", "inhibition": 24.7}, {"smiles": "Nc1ccccc1Nc1ccccc1", "inhibition": 18.3}, {"smiles": "CC(=O)Nc1ccc(Nc2ccccc2)cc1", "inhibition": -4.36}, {"smiles": "Cc1ccc(Nc2cccccc2=O)cc1", "inhibition": -5.45}, {"smiles": "CC(C)Nc1ccccc1", "inhibition": -4.73}, {"smiles": "COc1ccc(Nc2cccccc2=O)cc1", "inhibition": -2.41}, {"smiles": "COc1ccc(Nc2cccc3ccccc23)cc1", "inhibition": -1.24}, {"smiles": "COc1ccccc1Nc1ccc(N)cc1", "inhibition": 10.9}, {"smiles": "Cc1ccc(Nc2ccccc2)cc1", "inhibition": 9.38}, {"smiles": "CC(CN1CCN(C)CC1)OC(=O)c1cccc(F)c1", "note": "(stereo not drawn)", "inhibition": -2.72}, {"smiles": "COc1cc(OC)c(CN2CCC(Cc3ccccc3)CC2)cc1Br", "inhibition": -20.9}, {"smiles": "COc1ccc(NC(=O)CSc2nc3[nH]ncc3c(=O)[nH]2)cc1OC", "inhibition": -0.08}, {"smiles": "COc1cccc(CNc2nc3nc(C)c(Cl)c(C)n3n2)c1", "inhibition": 0.89}, {"smiles": "CCc1nnc(NC(=O)COC(=O)c2cc(OC)cc(OC)c2)s1", "inhibition": 1.22}, {"smiles": "CCc1ccc(NC(=O)C2CCN(c3ncnc4c3nc3n4CCCCC3)CC2)cc1", "inhibition": -5.69}, {"smiles": "CCOc1ccc2oc(C(=O)N(Cc3nnc(-c4ccccc4Cl)o3)C3CC3)c(C)c2c1", "inhibition": -5.39}, {"smiles": "CC(C)c1ccc(CNC(=O)CSCC(=O)Nc2ccc3ccccc3c2)cc1", "inhibition": 1.48}, {"smiles": "CCc1nn(CC(=O)NC2CCN(Cc3ccccc3)CC2)c(=O)c2cc3cc(F)ccc3n12", "inhibition": 0.23}, {"smiles": "Cc1cc(C)c(NC(=O)CS(=O)CC(=O)Nc2ccc(-n3cnnn3)c(C)c2)c(C)c1", "note": "(stereo not drawn)", "inhibition": -3.45}, {"smiles": "C/C(=C/c1ccccc1)C(=O)N1CCN(c2ccc(F)cc2)CC1", "inhibition": -28.5}]}]}
